Test results as given in article PMC4336329 (PLoS ONE, 2015).
The campaign covered roughly 310,000 compounds. About 14,000 (4.5%) showed an effect of 50% or more. The effect is printed as a negative number. This excerpt belongs to a sample that is enriched for strong results.

target: human ether-à-go-go-related gene (hERG) potassium channel (human, UniProt Q12809); experiment: primary screen, population patch clamp on CHO cells stably expressing hERG; higher = less effect of the substance
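Also: peak tail current of the secondary pulse compared with the same well before compound.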

Sequence of human ether-à-go-go-related gene (hERG) potassium channel (Q12809 whole entry, looked up): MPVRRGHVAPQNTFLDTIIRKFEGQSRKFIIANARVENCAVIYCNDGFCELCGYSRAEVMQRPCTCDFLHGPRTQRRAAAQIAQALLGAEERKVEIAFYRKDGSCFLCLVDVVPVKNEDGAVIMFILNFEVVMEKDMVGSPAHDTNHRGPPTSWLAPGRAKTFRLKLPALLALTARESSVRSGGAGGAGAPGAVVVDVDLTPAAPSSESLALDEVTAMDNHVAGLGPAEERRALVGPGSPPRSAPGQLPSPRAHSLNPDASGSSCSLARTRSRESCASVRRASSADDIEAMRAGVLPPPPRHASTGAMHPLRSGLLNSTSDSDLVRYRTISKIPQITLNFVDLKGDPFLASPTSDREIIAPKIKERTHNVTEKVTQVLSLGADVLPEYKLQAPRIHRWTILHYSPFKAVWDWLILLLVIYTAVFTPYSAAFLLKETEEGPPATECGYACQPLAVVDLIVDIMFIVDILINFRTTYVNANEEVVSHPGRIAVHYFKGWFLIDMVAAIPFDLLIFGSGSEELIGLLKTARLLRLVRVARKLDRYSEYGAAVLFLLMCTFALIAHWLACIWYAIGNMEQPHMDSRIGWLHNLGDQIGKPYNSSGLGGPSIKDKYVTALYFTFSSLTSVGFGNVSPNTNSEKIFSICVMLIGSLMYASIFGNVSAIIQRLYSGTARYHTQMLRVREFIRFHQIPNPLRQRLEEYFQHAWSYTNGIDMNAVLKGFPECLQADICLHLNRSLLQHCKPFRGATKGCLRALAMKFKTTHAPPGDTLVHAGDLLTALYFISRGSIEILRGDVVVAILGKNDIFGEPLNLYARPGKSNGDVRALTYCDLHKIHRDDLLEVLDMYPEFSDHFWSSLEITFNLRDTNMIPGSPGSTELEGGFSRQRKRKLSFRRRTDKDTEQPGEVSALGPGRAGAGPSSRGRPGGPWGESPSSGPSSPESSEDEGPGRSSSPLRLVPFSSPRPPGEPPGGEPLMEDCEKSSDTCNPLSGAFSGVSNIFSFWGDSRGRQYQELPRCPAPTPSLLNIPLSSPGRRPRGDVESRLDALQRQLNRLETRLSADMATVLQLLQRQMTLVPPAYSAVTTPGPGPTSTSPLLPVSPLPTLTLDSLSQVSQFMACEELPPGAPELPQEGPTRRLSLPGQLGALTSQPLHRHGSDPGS

First: Nc1nnc(SCC(=O)Nc2cccc(S(=O)(=O)N3CCOCC3)c2)s1
Second: CCOC(=O)C1CSC(CC(=O)Nc2ccc(Cl)c(Cl)c2)C(=O)N1 (centres unmarked)
The “hERG current change (%, negative = inhibition) at 10uM” value of the first is higher: 24.1% for the first, -24.2% for the second.

Going from CC1(C(=O)N2CCN(c3ccc([N+](=O)[O-])cc3)CC2)CC1(Cl)Cl (centres unmarked) to COc1ccc(N2CCN(C(=O)C3(C)CC3(Cl)Cl)CC2)cc1 (centres unmarked), the “hERG current change (%, negative = inhibition) at 10uM” value rises from -72.7% to 2.66%.

Going from CC1(C(=O)N2CCN(c3ccccc3)CC2)CC1(Cl)Cl (centres unmarked) to COCC(=O)N1CCN(c2cccc(Cl)c2)CC1, the “hERG current change (%, negative = inhibition) at 10uM” value falls from 6.47% to -8.46%.

Going from O=C(C1CC1)N1CCN(c2ccc(O)cc2)CC1 to O=C(C1CC1)N1CCN(c2ccc([N+](=O)[O-])cc2)CC1, the “hERG current change (%, negative = inhibition) at 10uM” value falls from -17.3% to -61.8%.

First: CCOC(=O)N1CCN(c2c(N3CC=C(c4ccccc4)CC3)c(=O)c2=O)CC1
Second: CCOC(=O)N1CCN(c2c(N3CCc4ccccc4C3)c(=O)c2=O)CC1
The “hERG current change (%, negative = inhibition) at 10uM” value of the first is lower: -51.9% for the first, -34.8% for the second.

Compared with CC(=O)N1CCN(c2ccc(NC(=O)c3ccc([N+](=O)[O-])cc3)cc2)CC1, CC(=O)N1CCN(c2ccc([N+](=O)[O-])cc2)CC1 is lower in “hERG current change (%, negative = inhibition) at 10uM” value: 1.37% for the first, -55.9% for the second.

Going from CCOC(=O)N1CCN(c2c(-c3ccc(C)cc3)c(=O)c2=O)CC1 to CCOC(=O)N1CCN(C(=O)COc2ccc([N+](=O)[O-])cc2)CC1, the “hERG current change (%, negative = inhibition) at 10uM” value falls from -29.7% to -43%.

Going from CC(=O)N1CCN(C(=S)c2ccc([N+](=O)[O-])cc2)CC1 to CC(=O)OCC(=O)N1CCN(c2ccc([N+](=O)[O-])cc2)CC1, the “hERG current change (%, negative = inhibition) at 10uM” value falls from -3.4% to -63.3%.

Compared with COc1ccc(CC(=O)N(C)C2CCCN(Cc3ccccc3F)C2)cc1OC (centres unmarked), COc1ccc(CCN2CN(S(=O)(=O)c3ccccc3)c3nc4ccccc4nc32)cc1OC is higher in “hERG current change (%, negative = inhibition) at 10uM” value: -4.9% for the first, -0.784% for the second.

Compared with COc1ccc(CCC(=O)OCC(=O)Nc2sccc2C(N)=O)cc1, COc1ccc(N=C2SC(C(=O)O)CC(=O)N2C)cc1 (centres unmarked) is higher in “hERG current change (%, negative = inhibition) at 10uM” value: -5.4% for the first, 1.4% for the second.

First: CN1CCCN(c2ccc([N+](=O)[O-])cc2)CC1
Second: O=[N+]([O-])c1ccc(N2CCCCC2)cc1
The “hERG current change (%, negative = inhibition) at 10uM” value of the first is lower: -66% for the first, -16.5% for the second.

First: COc1ccc(N2CCN(c3ccc(C(=O)O)cc3[N+](=O)[O-])CC2)cc1
Second: COc1ccc(N2CCN(C(=O)c3cc([N+](=O)[O-])ccc3N3CCN(CCO)CC3)CC2)cc1
The “hERG current change (%, negative = inhibition) at 10uM” value of the first is higher: 11% for the first, -24.6% for the second.

Going from CC(=O)N1CCN(c2ccc(Oc3ccc([N+](=O)[O-])c(C(F)(F)F)c3)cc2)CC1 to COCC(=O)N1CCN(c2ccc([N+](=O)[O-])cc2)CC1, the “hERG current change (%, negative = inhibition) at 10uM” value falls from -59.9% to -62.7%.

Compared with CN1CCCN(c2ccc([N+](=O)[O-])nc2)CC1, CN1N=C(C(=O)N2CCN(c3ccc([N+](=O)[O-])cc3)CC2)CCC1=O is lower in “hERG current change (%, negative = inhibition) at 10uM” value: 2.45% for the first, -73% for the second.

Compared with O=C(Cc1ccccc1[N+](=O)[O-])OCC(=O)N1CCN(c2ccccc2)CC1, O=C(OCC(=O)N1CCN(c2ccccc2)CC1)c1cccc([N+](=O)[O-])c1 is lower in “hERG current change (%, negative = inhibition) at 10uM” value: -6.16% for the first, -28.2% for the second.

Compared with COc1cc2c(cc1OC)CN(c1ccc([N+](=O)[O-])c(C(F)(F)F)c1)CC2, Cc1c(C(=O)Nc2ccc3c4c(cccc24)CC3)cccc1[N+](=O)[O-] is higher in “hERG current change (%, negative = inhibition) at 10uM” value: -8.39% for the first, 9.1% for the second.

Going from CCOC(=O)C1CCN(C(=O)COc2ccc(Br)cc2)CC1 to CCOC(=O)C1CCN(C(=O)COc2ccc([N+](=O)[O-])cc2)CC1, the “hERG current change (%, negative = inhibition) at 10uM” value falls from -32.1% to -60.8%.

Going from Cc1cccc(-c2oc3ccc(-c4ccc5c(c4)OCO5)cc3c2C(=O)OCc2ccc(O)cc2)c1 to Cc1cccc(NC(=S)NCCC(c2ccccc2)c2ccccc2)c1, the “hERG current change (%, negative = inhibition) at 10uM” value rises from 6.27% to 12%.

First: c1ccc(-c2nn[nH]n2)nc1
Second: CC(C)C(=O)NNS(=O)(=O)c1ccccc1[N+](=O)[O-]
The “hERG current change (%, negative = inhibition) at 10uM” value of the first is higher: 9.49% for the first, 3.1% for the second.

Going from CCn1c(-c2cc(OC)c(OC)c(OC)c2)n[nH]c1=S to COc1cccc(CNC(=O)CCCn2nc(C)c3c(C)n(-c4ccccc4)nc3c2=O)c1, the “hERG current change (%, negative = inhibition) at 10uM” value falls from 12.1% to -10%.

Going from Cc1ccc(/C([O-])=C(/C(=S)NCc2ccco2)[n+]2ccccc2)cc1[N+](=O)[O-] to COc1ccc(N=C2SC(C(=O)N3CCN(c4ccccc4)CC3)CC(=O)N2C)cc1 (centres unmarked), the “hERG current change (%, negative = inhibition) at 10uM” value rises from -18% to -13%.

First: CCOCC(=O)N1CCN(c2cccc(Cl)c2)CC1
Second: CCOCC(=O)N1CCN(c2ccc(F)cc2)CC1
The “hERG current change (%, negative = inhibition) at 10uM” value of the first is higher: 8.4% for the first, -15.9% for the second.

Going from CCOCC(=O)N1CCN(c2ccc([N+](=O)[O-])cc2)CC1 to COc1ccc(N=C2SC(C(=O)N3CCN(c4ccc([N+](=O)[O-])cc4)CC3)CC(=O)N2C)cc1 (centres unmarked), the “hERG current change (%, negative = inhibition) at 10uM” value rises from -71.8% to -68.2%.

With CN1N=C(C(=O)N2CCCC(N3CCN(c4ccc(F)cc4)CC3)C2)CCC1=O (centres unmarked) the “hERG current change (%, negative = inhibition) at 10uM” value was 2.78%.
